Assay outcomes deposited in PubChem BioAssay by National Center for Advancing Translational Sciences (NCATS).
IL-1B inflam inh: inflammasome signaling inhibition, IL-1 beta readout; THP-1 LPS/ATP IL-1B secretion, AlphaLISA, 16 h; hits give low values; activity change, % at 57.5 µM; 360,000 tested, 4.7% active; in the data active means activity change below about -50%; inconclusive means mostly about -30% to -49%
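THP-1 cells pretreated 1 hr with compounds (up to 57.5 uM final), then stimulated with LPS (250 ng/mL final) plus ATP (1.25 mM final); secreted IL-1B measured by AlphaLISA after 16 hr, decreased signal indicating inhibition.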
HT1080 IDH1KD tx: kills HT-1080 cells with IDH1 knockdown. AID 686971. 360,000 tested, 2% active. HT-1080 IDH1 knockdown viability, ATP luminescence, 48 h. Potency, µM (highest dose often 46.1 µM), usual class: cytotoxic
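Knockdown cells (IDH1KD HT-1080) received compounds 2 h after plating at 750 cells/well and were kept 48 h at 37 °C in 5% FBS RPMI. A CellTiter-Glo luminescence read gave % activity for curve fitting.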
TDP1 cell CPT: DT40-hTDP1 cell growth loss with CPT | 420,000 tested, 12% active | Potency, µM (titrated, usually from 46.2 µM), usual class: inhibitors | chicken DT40 Tdp1-/-;hTDP1 cells + 20 nM CPT, ATP luminescence, 48 h; further: nearly all actives have a fitted effect of over 55% in size
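Cell growth measured by CellTiter-Glo luminescence after a minimum 48 h, 37 C compound exposure with 20 nM CPT in Tdp1-knockout DT40 cells stably expressing hTDP1, seeded 400/well; qHTS titration format.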
TDP1 cell noCPT: qHTS for Inhibitors of human tyrosyl-DNA phosphodiesterase 1 (TDP1): qHTS in cells in absence of CPT; DT40 Tdp1-/- hTDP1 cells, no CPT, ATP luminescence, 48 h; Potency, µM (doses to about 46.2 µM), actives largely listed as inhibitors; 420,000 tested, 15% active; AID 686978, 2013; further: nearly all actives have a fitted effect of over 55% in size
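Camptothecin absent (DMSO only). Human TDP1-complemented DT40 knockout cells, 400 cells/well, 37 °C for minimum 48 hr; ATP measured via CellTiter-Glo, 30 min dark incubation, luminescence.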
HT1080-NT tox: kills 2HG-producing HT-1080-NT fibrosarcoma cells; 360,000 tested, 1.6% active; HT-1080-NT fibrosarcoma viability, CellTiter-Glo ATP luminescence, 48 h; Potency, µM (doses to about 46.1 µM), most hits filed as cytotoxic;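 further: NT is the 2HG producing partner of a matched IDH1 knockdown line; nearly all actives have a fitted effect of over 55% in size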
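750 cells/well, RPMI + 5% FBS; 2 h settle, compound pin-transfer, 48 h at 37 degrees C. CellTiter-Glo 10 min RT, luminescence. Normalized to DMSO and media-only wells.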
Each line names hits and unclear results; the compound was inactive in the other large screens; ! = a repeat was not active. Hits are enriched below; roughly 19% of the tested compounds scored in any of these assays. Unless noted, the call rests on the fitted dose curve; in most records, active means well fitted curve in the direction sought with a large enough effect; inconclusive means small, poorly fitted or top-dose-only effect, or another doubt; inactive means no such curve, though single readings can be large; an effect the other way counts as inactive or inconclusive.

O=C(c1cn(-c2ccccc2)nc1-c1cccc([N+](=O)[O-])c1)N1CCCCC1	IL-1B inflam inh -95, TDP1 cell noCPT inconclusive
O=C(CCl)NN1C(=O)NC(c2ccccc2)(c2ccccc2)C1=O	IL-1B inflam inh -117, HT1080 IDH1KD tx 16µM, TDP1 cell CPT inconclusive, TDP1 cell noCPT 21µM, HT1080-NT tox inconclusive
CCCn1c(Nc2ccccc2C)nc2ccccc21	none
COc1ccccc1OCc1nc(-c2ccc([N+](=O)[O-])cc2)no1	IL-1B inflam inh inconclusive, TDP1 cell CPT inconclusive, TDP1 cell noCPT inconclusive
Cc1ccc(N=C(N)N=C(N)N)cc1	none
Cc1ccc(C(=O)NNC(=O)CCC(=O)NCc2ccccc2)cc1Br	IL-1B inflam inh inconclusive
CCCc1noc(-c2ccc(NCc3ccc(C)cc3)c([N+](=O)[O-])c2)n1	TDP1 cell CPT inconclusive (no result: IL-1B inflam inh, HT1080 IDH1KD tx, HT1080-NT tox)
CC1(C)CC2(CC(c3cccs3)c3cc(Cl)c(O)cc3O2)NC(=S)N1 (centres undefined)	TDP1 cell CPT 8.2µM, TDP1 cell noCPT 7.3µM
CCCOc1ccc(CSc2ncn[nH]2)cc1	TDP1 cell CPT 4.6µM, TDP1 cell noCPT 5.8µM
COc1ccc(N2CC(O)=C(c3nc(-c4ccc(Br)cc4)cs3)C2=N)cc1	TDP1 cell CPT inconclusive, TDP1 cell noCPT inconclusive
CCc1cc(-c2n[nH]c(CCC(=O)O)c2-c2nc3ccccc3n2C)c(O)cc1O	none
CC(C)c1ccc(N(C(=O)CNC(=O)c2ccco2)C(C(=O)NC2CCCC2)c2cccnc2)cc1 (centres undefined)	IL-1B inflam inh -70.4
O=C(CNC(=O)c1ccccc1)OCC(=O)N1N=C(c2ccc(Cl)cc2)CC1c1ccco1 (centres undefined)	none
CCn1c(NCc2c[nH]c3ccccc23)nc2ccccc21	IL-1B inflam inh inconclusive, TDP1 cell CPT inconclusive, TDP1 cell noCPT inconclusive, HT1080-NT tox inconclusive
Cc1cccc(C)c1NC(=O)CNC(=O)Cc1c[nH]c2ccccc12	none
COC(=O)C1=C(C)N(Cc2ccccc2)C(=S)N[C@H]1c1cccc(C(F)(F)F)c1	IL-1B inflam inh inconclusive, HT1080 IDH1KD tx inconclusive, TDP1 cell CPT inconclusive, TDP1 cell noCPT inconclusive
CS(=O)(=O)N1CCN(c2ccccc2NC(=O)c2ccc3c(c2)OCCO3)CC1	TDP1 cell CPT inconclusive, TDP1 cell noCPT inconclusive
O=S(=O)(/N=C(\Sc1ccc(Cl)cc1)c1ccccc1)c1ccccc1	IL-1B inflam inh -113.0, TDP1 cell CPT 11.6µM, TDP1 cell noCPT 20.6µM
CC(C)CN(CCCNC(=O)CN1C(=O)CSc2ccc(S(=O)(=O)N3CCOCC3)cc21)CC(C)C	none
Cc1cc(NC(=O)COC(=O)c2ccc([N+](=O)[O-])cc2Cl)no1	none
Cc1nnc(SCC(=O)N2N=C(c3ccc(Cl)cc3)CC2c2ccco2)[nH]c1=O (centres undefined)	IL-1B inflam inh inconclusive, TDP1 cell CPT 15µM, TDP1 cell noCPT inconclusive
CC(C)N1CCN(C(=O)c2cnn(-c3nccc(-c4ccc5c(c4)OCO5)n3)c2-c2ccco2)CC1	TDP1 cell noCPT inconclusive (no result: IL-1B inflam inh, HT1080 IDH1KD tx, HT1080-NT tox)
Cc1cccc(C)c1NC(=O)c1c[nH]c2ccccc12	TDP1 cell CPT 18µM, TDP1 cell noCPT 26µM
Cc1cc(Br)cn2c(CC(C)(C)C)c(-c3cccc(Cl)c3)nc12	TDP1 cell noCPT inconclusive
CCOC(=O)c1ccc(NC(=O)Cn2cccc2)cc1	TDP1 cell CPT 15µM, TDP1 cell noCPT 16µM
CCOC(=O)C1CCCN(S(=O)(=O)CCNC(=O)c2ccc3c(c2)OCO3)C1 (centres undefined)	IL-1B inflam inh -73
CCc1noc(C)c1C(=O)N(CC)CC(=O)NCc1ccc(Cl)cc1	none
CCCNC(=O)C1(C)CCCN(C(=O)c2cccc(Cl)c2)C1 (centres undefined)	none
Cc1ccc(-n2c(SCC(=O)NCC3CCCO3)nc3n[nH]c(C)c3c2=N)cc1Cl (centres undefined)	TDP1 cell CPT 9.2µM, TDP1 cell noCPT 9.2µM
Cc1cccc(NC(=O)N(Cc2cc3cc(C)ccc3[nH]c2=O)CC2COCCO2)c1 (centres undefined)	IL-1B inflam inh -73.0, TDP1 cell CPT inconclusive, TDP1 cell noCPT 23.1µM
COC(=O)Nc1ccc(S(=O)(=O)N2CCC(C(=O)N(C)C3CCCCC3)CC2)cc1	TDP1 cell CPT inconclusive, TDP1 cell noCPT 26µM
Cc1noc(C)c1COC(=O)CCN1c2ccccc2Sc2ccccc21	TDP1 cell CPT inconclusive, TDP1 cell noCPT 20.6µM
CC(C)N1CC=C2C(C#N)=C(N)C(C#N)(C#N)C(c3ccccc3)C2C1 (centres undefined)	TDP1 cell CPT inconclusive, TDP1 cell noCPT 14µM
COc1ccccc1NC(=O)CCSc1nc(C)cc(C)n1	none
CCOc1ccccc1CNC(=O)c1oc2ccc3c(c2c1C)C(=O)CC(C)(C)O3	TDP1 cell CPT inconclusive, TDP1 cell noCPT 13µM (no result: IL-1B inflam inh, HT1080 IDH1KD tx, HT1080-NT tox)
COc1ccc(Cl)cc1NC(=O)c1c(NCc2ccc(C)o2)sc2c1CCCCC2	TDP1 cell CPT 9.2µM, TDP1 cell noCPT 15µM (no result: IL-1B inflam inh, HT1080 IDH1KD tx, HT1080-NT tox)
CCC1CCCCN1CCCNC(=O)CN1C(=O)CSc2ccc(S(=O)(=O)N3CCC(C)CC3)cc21 (centres undefined)	TDP1 cell CPT inconclusive, TDP1 cell noCPT 23µM!
COC(=O)c1cc(NC(=O)c2cc3c(-c4ccccc4F)nn(C)c3s2)cc(C(=O)OC)c1	TDP1 cell CPT 3.26µM, TDP1 cell noCPT inconclusive (no result: IL-1B inflam inh, HT1080 IDH1KD tx, HT1080-NT tox)
CCOC(=O)C1CCN(CC(O)COc2ccc(C(C)(C)C)cc2)CC1 (centres undefined)	HT1080 IDH1KD tx inconclusive, TDP1 cell CPT inconclusive, TDP1 cell noCPT 16.4µM, HT1080-NT tox inconclusive
COc1ccc(-c2ccnc(SCC(=O)c3ccc(Br)cc3)n2)cc1	TDP1 cell CPT inconclusive, TDP1 cell noCPT inconclusive
CCc1ccccc1NC(=O)Nc1ccc2snnc2c1	TDP1 cell CPT 18.4µM, TDP1 cell noCPT 20.6µM (no result: IL-1B inflam inh, HT1080 IDH1KD tx, HT1080-NT tox)
O=C(Nc1ccccc1O)C(c1ccccc1)c1ccccc1	IL-1B inflam inh -64, TDP1 cell CPT inconclusive, TDP1 cell noCPT 7.3µM, HT1080-NT tox inconclusive
CCc1cc(-c2cnnn2CCc2c[nH]c3ccccc23)ccc1-c1cn(CC(C)C)nn1	TDP1 cell CPT inconclusive, TDP1 cell noCPT inconclusive, HT1080-NT tox inconclusive
